# Records with an inconclusive call do not appear. Activity calls are given as the source filed them. Unless noted, how the calls were made is not given here.
# Legend:
# [1] = growth inhibition of DIPG glioma cells, dose response, cell-based, SU-DIPG-XIII, MIPE4.0, CellTiter-Glo, qHTS (AID 1347061; cut-off not given, nearly all actives have AC50 up to about 37 µM;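 further: cells exposed to compound for 48 hours before readout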); conditions: SU-DIPG-XIII viability, CellTiter-Glo ATP luminescence
# [2] = growth inhibition of DIPG glioma cells, dose response, cell-based, SU-DIPG-XIII, MIPE5.0, CellTiter-Glo, qHTS (AID 1347064; cut-off not given, nearly all actives have AC50 up to about 23 µM;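 on AC50: cells exposed to compound for 48 hours before the viability read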); conditions: SU-DIPG-XIII viability, CellTiter-Glo ATP luminescence
# [3] = modifiers of HSF1 nuclear foci, imaging, Selleck Cancer Library (AID 1347162; in the data active means plate-normalised HSF1 focus index below about 0.46); conditions: human cells, at 10 µM; SSMD: measured here: HSF1 foci SSMD mean; cell count: measured here: cell number; plate-normalised HSF1 focus index: stronger effect = lower value
# [4] = biological target: NAD(+) hydrolase SARM1 (Homo sapiens) (UniProt Q6SZW1); experiment: SARM1 TIR NADase inhibitors, cell lysate, NAD-Glo luminescence (AID 1508614;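 active means compound whose remaining NAD level is above about 45 nM, limit read from the data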); conditions: SAM-TIR HEK293T lysate NADase, at 1 µM, stronger effect = higher value
# [5] = hESC survival regulators, cell-based (AID 493140); conditions: human embryonic stem cell survival screen; stronger effect = higher value;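 further: cells exposed to compounds for four days before counting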
# [6] = circadian clock period modulators, cell-based, LOPAC library, luminescence reporter (AID 2774); conditions: circadian reporter cells, at 7 µM, actives lie on both sides;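 further: values are relative to mean of DMSO wells on each plate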
# [7] = tested on: Hepatitis C virus NS3 helicase; experiment: HCV NS3 helicase inhibitors, primary screen, biochemical, fluorescence polarization, LOPAC1280 library (AID 687035; in the data active means inhibition above about 37%); conditions: Purified HCV NS3 helicase, Cy5-dT15 ssDNA binding fluorescence polarization; stronger effect = higher value; concentration not given here
# [8] = Cy5 fluorescence quenching or enhancement artefacts, artefact control for HCV NS3 helicase inhibitor project, biochemical, LOPAC1280 (AID 687037); conditions: Cy5-DNA-NS3h complex fluorescence interference counterscreen
# Sequence of NAD(+) hydrolase SARM1 (Homo sapiens) (Q6SZW1 whole entry, looked up): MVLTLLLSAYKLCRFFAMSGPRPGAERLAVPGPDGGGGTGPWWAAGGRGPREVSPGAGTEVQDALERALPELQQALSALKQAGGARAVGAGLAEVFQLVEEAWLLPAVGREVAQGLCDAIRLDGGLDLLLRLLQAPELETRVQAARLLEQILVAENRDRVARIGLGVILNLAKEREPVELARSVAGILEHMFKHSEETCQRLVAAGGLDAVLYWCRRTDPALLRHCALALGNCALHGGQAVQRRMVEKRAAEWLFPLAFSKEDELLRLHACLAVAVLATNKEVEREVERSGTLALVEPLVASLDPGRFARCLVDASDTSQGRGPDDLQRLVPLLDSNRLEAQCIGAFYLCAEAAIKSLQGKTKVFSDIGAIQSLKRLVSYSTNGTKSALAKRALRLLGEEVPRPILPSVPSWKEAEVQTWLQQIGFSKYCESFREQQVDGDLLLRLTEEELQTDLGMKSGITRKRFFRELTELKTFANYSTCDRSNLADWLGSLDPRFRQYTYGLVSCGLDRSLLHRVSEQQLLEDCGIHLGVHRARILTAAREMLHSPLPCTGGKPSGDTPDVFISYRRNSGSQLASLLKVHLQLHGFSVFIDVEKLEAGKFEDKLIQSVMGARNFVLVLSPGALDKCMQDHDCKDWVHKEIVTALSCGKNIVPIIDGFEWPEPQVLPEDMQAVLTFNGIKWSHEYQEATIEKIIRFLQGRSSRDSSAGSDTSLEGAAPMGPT
structure (smiles),measurement,setting,value
NC(=O)Cc1cccc(C(=O)c2ccccc2)c1N,outcome,[1],inactive
C=CCc1cc(OC)c(O)c(C(=O)NCCO)c1,outcome,[1],inactive
O=C(O)c1c(Cl)c(Cl)c(Cl)c(Cl)c1-c1c2cc(I)c(=O)c(I)c-2oc2c(I)c(O)c(I)cc12,AC50,[1],16.6 µM (active)
same,AC50,[2],6.61 µM (active)
C#Cc1cccc(Nc2ncnc3cc(OCCOC)c(OCCOC)cc23)c1,SSMD,[3],2.72
same,cell count,[3],6730
same,plate-normalised HSF1 focus index,[3],1.14 (inactive)
COc1cc(Nc2c(C#N)cnc3cc(OCCCN4CCN(C)CC4)c(OC)cc23)c(Cl)cc1Cl,SSMD,[3],-18.3
same,cell count,[3],5030
same,plate-normalised HSF1 focus index,[3],0.345 (active)
Clc1cccc(C(c2ccc3nc[nH]c3c2)n2ccnc2)c1 (stereo not drawn),outcome,[2],inactive
COc1nc(N)nc2c1ncn2[C@@H]1O[C@H](CO)[C@@H](O)[C@@H]1O,outcome,[1],inactive
same,remaining NAD,[4],10 nM (inactive)
COC(=O)N[C@H](C(=O)N[C@@H](Cc1ccccc1)[C@@H](O)CN(Cc1ccc(-c2ccccn2)cc1)NC(=O)[C@@H](NC(=O)OC)C(C)(C)C)C(C)(C)C,outcome,[1],inactive
CC(=O)O[C@@]12CO[C@@H]1C[C@H](O)[C@@]1(C)C(=O)[C@H](O)C3=C(C)[C@@H](OC(=O)[C@H](O)[C@@H](NC(=O)OC(C)(C)C)c4ccccc4)C[C@@](O)([C@@H](OC(=O)c4ccccc4)[C@H]21)C3(C)C,outcome,[2],inactive
same,remaining NAD,[4],10 nM (inactive)
COc1cc(NCc2ccc3nc(N)nc(N)c3c2C)cc(OC)c1OC,AC50,[2],7.42 µM (active)
C[C@@H]1C[C@H]2[C@@H]3CCC4=CC(=O)C=C[C@]4(C)[C@@]3(Cl)[C@@H](O)C[C@]2(C)[C@@]1(OC(=O)c1ccco1)C(=O)CCl,survival,[5],4.67 (inactive)
same,remaining NAD,[4],10 nM (inactive)
O=C(O)c1nc(=O)[nH]c(=O)[nH]1,outcome,[2],inactive
CCCCCCCCOc1ccccc1C(=O)Nc1ccc(C(=O)OCC[N+](C)(CC)CC)cc1,outcome,[1],inactive
CC1=C(C)C(=O)C(CCCCC#CCCCC#CCO)=C(C)C1=O,period change,[6],-0.105 h (inactive)
same,inhibition,[7],-2% (inactive)
same,fluorescence ratio (interference),[8],1 (inactive)
CN(c1nccc(=O)[nH]1)C1CCN(c2nc3ccccc3n2Cc2ccc(F)cc2)CC1,outcome,[1],inactive
C[C@]12CC[C@@H]3c4ccc(O)cc4C[C@@H](CCCCCCCCCS(=O)CCCC(F)(F)C(F)(F)F)[C@H]3[C@@H]1CC[C@@H]2O (stereo partly drawn),inhibition,[7],0% (inactive)
same,fluorescence ratio (interference),[8],0.9 (inactive)
same,outcome,[1],inactive
same,SSMD,[3],2.09
same,cell count,[3],7000
same,plate-normalised HSF1 focus index,[3],1.13 (inactive)
same,remaining NAD,[4],10 nM (inactive)
CCC(C)(C)c1ccc(CC(C)CN2C[C@@H](C)O[C@@H](C)C2)cc1 (stereo partly drawn),remaining NAD,[4],10 nM (inactive)
COc1cccc(N(C)C(=S)Oc2ccc3c(c2)CCCC3)n1,outcome,[1],inactive
COC(=O)C1=C(C)NC(C)=C(C(=O)OCCN2CCN(C(c3ccccc3)c3ccccc3)CC2)C1c1cccc([N+](=O)[O-])c1 (stereo not drawn),AC50,[2],8.33 µM (active)
same,remaining NAD,[4],10 nM (inactive)
Nc1cccc2c1CN(C1CCC(=O)NC1=O)C2=O (stereo not drawn),SSMD,[3],2.07
same,cell count,[3],6670
same,plate-normalised HSF1 focus index,[3],1.11 (inactive)
COc1ccc(CCN(C)CCCC(C#N)(c2cc(OC)c(OC)c(OC)c2)C(C)C)cc1OC (stereo not drawn),period change,[6],-0.105 h (inactive)
same,inhibition,[7],-1% (inactive)
same,fluorescence ratio (interference),[8],1 (inactive)
CC(C)(C)c1ccc(C(=O)CCCN2CCC(OC(c3ccccc3)c3ccccc3)CC2)cc1,inhibition,[7],3% (inactive)
same,fluorescence ratio (interference),[8],1 (inactive)
CCNC(=O)N1CCN(CCCC(c2ccc(F)cc2)c2ccc(F)cc2)CC1,period change,[6],-0.05 h (inactive)
same,inhibition,[7],-1% (inactive)
same,fluorescence ratio (interference),[8],1 (inactive)
C[N+](C)(C)CCOC(=O)CCC(=O)OCC[N+](C)(C)C,period change,[6],0.025 h (inactive)
same,inhibition,[7],2% (inactive)
same,fluorescence ratio (interference),[8],1 (inactive)
COC(=O)C1=C(C)NC(C)=C(C(=O)OC(C)(C)CN(C)CCC(c2ccccc2)c2ccccc2)C1c1cccc([N+](=O)[O-])c1 (stereo not drawn),inhibition,[7],3% (inactive)
same,fluorescence ratio (interference),[8],1 (inactive)
O=C(O)CN(CCOCCOCCN(CC(=O)O)CC(=O)O)CC(=O)O,period change,[6],0.1 h (inactive)
same,inhibition,[7],-1% (inactive)
same,fluorescence ratio (interference),[8],1 (inactive)
CCCCCCCCCCCCCCC[C@H](O)[C@@H](N)CO,survival,[5],80 (inactive)
OCCN1CCN(CCCN2c3ccccc3C=Cc3ccccc32)CC1,inhibition,[7],-5% (inactive)
same,fluorescence ratio (interference),[8],1 (inactive)
CCN1CCc2nc(N)oc2CC1,period change,[6],0.015 h (inactive)
same,inhibition,[7],-3% (inactive)
same,fluorescence ratio (interference),[8],1 (inactive)
C[C@]12CCC(=O)C=C1CC[C@@H]1[C@@H]2CC[C@@]2(C)[C@H]1CC[C@]2(O)C(=O)CO,period change,[6],-0.335 h (inactive)
same,inhibition,[7],0% (inactive)
same,fluorescence ratio (interference),[8],1 (inactive)
Nc1cc(=O)[nH]c(N)n1,period change,[6],-0.06 h (inactive)
same,inhibition,[7],1% (inactive)
same,fluorescence ratio (interference),[8],1.1 (inactive)
CCN(CC)CCCN(c1ccccc1)C1Cc2ccccc2C1,inhibition,[7],-1% (inactive)
same,fluorescence ratio (interference),[8],1 (inactive)
O=C(O)CP(=O)(O)O,period change,[6],0.02 h (inactive)
same,inhibition,[7],-3% (inactive)
same,fluorescence ratio (interference),[8],0.9 (inactive)
C(=C\c1ccccc1)/CN1CCN(C(c2ccccc2)c2ccccc2)CC1,period change,[6],0.12 h (inactive)
same,survival,[5],11.3 (inactive)
same,inhibition,[7],1% (inactive)
same,fluorescence ratio (interference),[8],1 (inactive)
same,remaining NAD,[4],10 nM (inactive)
N[C@@H](CC(=O)O)C(=O)O,period change,[6],0.065 h (inactive)
same,inhibition,[7],0% (inactive)
same,fluorescence ratio (interference),[8],0.9 (inactive)
same,remaining NAD,[4],10 nM (inactive)
OCCN1CCN(CC/C=C2/c3ccccc3Sc3ccc(C(F)(F)F)cc32)CC1,period change,[6],-0.1 h (inactive)
same,survival,[5],3.17 (inactive)
same,inhibition,[7],-1% (inactive)
same,fluorescence ratio (interference),[8],1 (inactive)
CC1=C(CC(=O)O)c2cc(F)ccc2/C1=C\c1ccc(S(C)(=O)=O)cc1,period change,[6],0.07 h (inactive)
same,inhibition,[7],-4% (inactive)
same,fluorescence ratio (interference),[8],1 (inactive)
